# The list is not random: actives were taken first. Their share in the collection is about 19%.
# TDP1 cell noCPT: qHTS for Inhibitors of human tyrosyl-DNA phosphodiesterase 1 (TDP1): qHTS in cells in absence of CPT | DT40 Tdp1-/- hTDP1 cells, no CPT, ATP luminescence, 48 h | Potency, µM (series often up to 46.2 µM), for inactives: at the top dose activity change, negative = growth inhibition, usual class: inhibitors | 420,000 compounds, 15% hits | AID 686978, 2013; also: potency is read from the fitted curve at half-maximal effect; nearly all actives have a fitted effect of over 55% in size
#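 DT40 Tdp1-/-;hTDP1 cells, no CPT (DMSO vehicle only), 400 cells/well; compounds pin-transferred; ≥48 hr, 37 °C; CellTiter-Glo 30 min RT dark, luminescence read.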
# DT40 TDP1 CPT: DT40-hTDP1 cell growth loss with CPT; chicken DT40 Tdp1-/-;hTDP1 cells + 20 nM CPT, ATP luminescence, 48 h; 420,000 compounds, 12% hits; Potency, µM (titrated, usually from 46.2 µM), for the others: at the top dose activity change, negative = growth inhibition, usual class: inhibitors; also: potency is read from the fitted curve at half-maximal effect; nearly all actives have a fitted effect of over 55% in size
#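 Chicken DT40 Tdp1-/- cells complemented with human TDP1, 400 cells/well, exposed to compounds plus 20 nM camptothecin for at least 48 h at 37 C; viability read as ATP content by CellTiter-Glo luminescence.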
# IL1B secr inh: inhibitors of inflammasome signaling (IL-1 beta secretion). THP-1 LPS/ATP IL-1B secretion, AlphaLISA, 16 h; stronger effect = lower value. activity change, % at 57.5 µM. 360,000 compounds, 4.7% hits. AID 743279; in the data active = activity change below about -50%; inconclusive = mostly about -30% to -49%
#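 Secreted IL-1B measured by AlphaLISA bead assay after 16 h compound exposure of THP-1 cells; compounds (final up to 57.5 uM) added 1 h before LPS (250 ng/mL) and ATP (1.25 mM) stimulation; lower signal means less secretion.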
# ELG1 repair inh: inhibitors of ELG1-dependent DNA repair in HEK293T cells; HEK293T ELG1-luciferase reporter, luminescence, 16 h; DNA damage induced by 5-fluorouridine; Potency, µM (titrated, usually from 46.1 µM), without a hit: top-dose activity change, negative = inhibition, actives largely listed as inhibitors; 330,000 compounds, 2.3% hits; also: potency is read from the fitted curve at half-maximal effect; nearly all actives have a fitted effect of over 55% in size
#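 Overnight (16 hr) co-exposure of 2,000 cells/well to 5-fluorouridine and compound at 37 °C preceded detection. Luciferase was quantified via ONE-Glo luminescence; loss of signal denotes inhibition.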
# HT1080NT lethal: kills 2HG-producing HT-1080-NT fibrosarcoma cells. HT-1080-NT fibrosarcoma viability, CellTiter-Glo ATP luminescence, 48 h. Potency, µM (titrated, usually from 46.1 µM), for the others: top-dose activity, negative = less viability, usual class: cytotoxic. AID 686970. 360,000 compounds, 1.6% hits;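 also: NT is the 2HG producing partner of a matched IDH1 knockdown line; potency is read from the fitted curve at half-maximal effect; 0% = DMSO-treated cells and -100% = media-only wells without cells; nearly all actives have a fitted effect of over 55% in size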
#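 Fibrosarcoma NT cells, 750 per well in 5% FBS RPMI, were exposed to compound for 48 hours. Viability: CellTiter-Glo luminescence.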
# HT1080 IDH1KD tx: HT-1080 IDH1 knockdown cell toxicity (counter line) | HT-1080 IDH1 knockdown viability, ATP luminescence, 48 h | Potency, µM (titrated, usually from 46.1 µM), inactives show at the highest dose activity, negative = toxicity, usual class: cytotoxic | 360,000 compounds, 2% hits | AID 686971;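 also: potency is read from the fitted curve at half-maximal effect; 0% = DMSO wells and -100% = cell-free medium wells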
#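 CellTiter-Glo luminescence after 48 h compound exposure at 37 degrees C of IDH1-knockdown HT-1080 cells in 5% FBS RPMI. %Activity scaled between DMSO wells and cell-free media wells, with curves fitted and assigned curve classes.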
# The depositor's hits bear a star; ? = inconclusive; . = not tested or not shown; [ ] = dose if it differs, or a comment. Unless noted, calls follow the shape of the dose curve; as a rule, active = well fitted curve in the direction sought with a large enough effect; inconclusive = small, poorly fitted or top-dose-only effect, or another doubt; inactive = no such curve, though single readings can be large; an effect the other way counts as inactive or inconclusive. Unless noted, % is scaled to controls: 0 for no effect and ±100 for the full control effect.
SMILES,TDP1 cell noCPT,DT40 TDP1 CPT,IL1B secr inh,ELG1 repair inh,HT1080NT lethal,HT1080 IDH1KD tx
Cc1cc(NC(=O)CSc2nnc3c4c(C)c(C)sc4ncn23)no1,18µM*,?,54,-1%,2%,19%
COc1ccccc1NC(=S)N(Cc1ccco1)Cc1cc2cc(C)cc(C)c2[nH]c1=O,10µM*,10µM*,20,12µM*,?,?
CCOC(=O)c1ccc(NC(=O)Cn2cc(C(=O)c3ccc(CC)cc3)c(=O)c3ccc(C)nc32)cc1,5.8µM*,12µM*,.,.,.,.
COc1ccc(NS(=O)(=O)c2cccc(C(=O)N3CCOCC3)c2)cc1,-35%,-23%,-2,.,7%,2%
Cc1cccc(CSCc2ccc(C(=O)NCCc3ccccc3)o2)c1,13µM*,?,.,.,.,.
O=C(O)COc1ccc(/C=C/C(=O)c2ccc(C3CCCCC3)cc2)cc1,18µM*,?,-101*,?,?,?
Cn1cccc1-c1cc(C(=O)N/N=C/c2cc(Br)ccc2O)[nH]n1,4.1µM*,5.8µM*,111,?,?,?
CC(C)C[C@H](NC(=O)c1nc[nH]c1C(=O)NCc1ccc(CNC(=O)OC(C)(C)C)cc1)C(=O)OCc1ccccc1,21µM*,?,0,?,-9%,-1%
COc1cccc(/C=C2/CN(C)CC3=C2OC(N)=C(C#N)C3c2cccc(OC)c2)c1 (stereo not given),16µM*,18µM*,?,?,?,?
O=C(Nc1nccs1)c1nc[nH]c1C(=O)NCc1ccccc1,0%,12%,-14,13%,?,0.82µM*
Cc1ccc(C(=O)COc2ccccc2-c2ccccc2)cc1,26µM*,23µM*,-4,1%,-5%,2%
COc1cccc(C2=Nn3c(nnc3-c3ccccc3O)SC2)c1,?,?,23,10%,-2%,4%
Cc1ccc2c(NCc3ccco3)nc(NC(C)C)nc2c1,?,?,-111*,.,26µM*,18µM*
COc1ccc(-c2oc3ccc(-c4ccc5c(c4)OCO5)cc3c2C#CC2(O)CCCCC2)cc1,?,?,13,.,?,?
COc1cccc(C(Nc2ccccc2)c2ccc3ccc(C)nc3c2O)c1 (stereo not given),5.2µM*,5.8µM*,55,.,10µM*,7.3µM*
Cc1ccc(C(=O)NCCc2csc(-c3cccc(F)c3)n2)cc1C,-19%,-26%,.,.,.,.
CCCCNc1c(-c2ccc(SC3CCCCC3)cc2)nc2cnccn12,?,15µM*,-13,?,?,?
Cc1c(CCO)c(=O)oc2n[nH]c(-c3ccccc3)c12,-30%,-15%,-61*,15%,-2%,-4%
COc1cc(C2C(C#N)=C(N)N(c3cccnc3)C3=C2C(=O)CC(C)(C)C3)ccc1O (stereo not given),3%,-7%,1,-1%,2%,-1%[9.24 µM]
COc1ccc(C)cc1NC(=O)c1cc(S(=O)(=O)N2CCC(C)CC2)ccc1F,21µM*,16µM*,.,.,.,.
FC(F)(F)c1cccc(-c2cncc(N3CCN(CCN4CCCC4)CC3)n2)c1,16µM*,23µM*,-26,.,?,?
COc1ccc(-c2cc(C(F)(F)F)n3ncc(C(=O)NCC4CCCO4)c3n2)cc1 (stereo not given),?,?,-4,?,-2%,-1%
CCCCC(c1nc2ccccc2[nH]1)n1c(-c2ccccc2)nc2ccccc21 (stereo not given),-12%,-15%,0,.,15%,-1%
CCCc1cc(=O)oc2c3c(cc(OCC(=O)NCCCn4ccnc4)c12)OC(C)(C)CC3,26µM*,16µM*,0,?,-12%,-9%
CCOC(=O)Nc1ccc2c(c1)N(C(=O)OC)c1ccccc1CC2,?,?,24,-18%,?,?
SMILES,TDP1 cell noCPT,DT40 TDP1 CPT,IL1B secr inh,ELG1 repair inh,HT1080NT lethal,HT1080 IDH1KD tx
COc1ccc(Cl)cc1NC(=O)CN1c2ccccc2CC1C (stereo not given),?,?,21,?,?,?
COc1ccccc1N1CCN(c2ncc3c(n2)CCN(Cc2ccccc2C)C3)CC1,5%,-12%,.,.,.,.
N=c1ccn(Cc2ccc(Cl)cc2Cl)cc1,5.2µM*,3.7µM*,?,8.2µM*,?,-10%[9.24 µM]
CCCCCOc1ccc(NC(=O)CSc2cccc3cccnc23)cc1,?,?,-2,0%,?,?
OCCNc1c2ccccc2nc2ccccc12,10µM*,13µM*,-8,21µM*,23µM*,23µM*
CCOc1ccc(Sc2cc(C(=O)NCCc3ccc(OC)c(OC)c3)c3ccccc3n2)cc1,5.8µM*,3.7µM*,.,.,.,.
O=C(NCc1ccccc1Cl)c1cnc(N2CCCCC2)c2ccccc12,?,18µM*,.,.,.,.
CCNC(=O)c1cc2c(=O)n3cccc(C)c3nc2n(Cc2ccc(C)cc2)c1=N,16µM*,18µM*,13,-12%,-8%,-7%
CCc1ccc2[nH]c3nc(SCCN4CCOCC4)nnc3c2c1,23µM*,?,11,26µM*,11%,-7%
c1ccc(-c2nc(C3CCCCC3)c3ccccc3n2)cc1,-16%,-3%,23,?,4%,1%
COc1cc(/C=C(\C#N)c2ccccn2)cc(OC)c1O,?,9.2µM*,21,-15%,-8%,-18%
CCc1ccc2[nH]c3nc(SCC(=O)NNC(=O)c4ccc(C(C)(C)C)cc4)nnc3c2c1,16µM*,21µM*,-59*,-1%,5%,-4%
COc1ccc(C2C(C#N)=C(N)N(c3sc4c(c3C#N)CCCC4)C3=C2C(=O)CC(C)(C)C3)cc1OC (stereo not given),?,18µM*,-12,-27%,-19%,0%
CN(c1ccccc1)S(=O)(=O)c1cccc(NC(=O)COc2cccc([N+](=O)[O-])c2)c1,23µM*,?,-12,-28%,1%,0%
CCCn1c(C(C)Nc2nc(-c3ccc(C)cc3)cs2)nc2cc(Cl)c(Cl)cc21 (stereo not given),-36%,?,36,0%,7%,2%
O=C(COC(=O)Cn1cnc2ccccc2c1=O)Nc1ccc(Cl)cc1,-3%,-25%,14,20%,8%,-3%
Oc1c(Br)cc(Br)cc1/C=N/c1nccs1,18µM*,?,24,-15%,-13%,-15%
O=C(c1ccccc1O)N1N=C(c2ccccc2)CC1(O)C(F)(F)F (stereo not given),2%,-21%,0,?,-20%,-20%
COc1ccc(-c2nc(C#N)c(N3CCN(C(=O)c4ccco4)CC3)o2)cc1OC,?,?,-1,-1%,3%,1%

# High-throughput results deposited in PubChem BioAssay by National Center for Advancing Translational Sciences (NCATS).
